Measured values reported in PubChem BioAssay.
Results filed as inconclusive are left out. Active and inactive are the calls of the source.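 The calls were made as follows, unless noted: active = normalized viability below 100% at a tested concentration; inactive = the rest.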

Tests used:
[1] = viability loss in pontine glioma line – cell-based, SU-DIPG-XIII, MIPE4.0, CellTiter-Glo, qHTS, dose response (AID 1347061; cut-off not given, nearly all actives have AC50 up to about 37 µM;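 also: cells exposed to compound for 48 hours before readout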); conditions: CellTiter-Glo ATP luminescence
[2] = viability loss in pontine glioma line – cell-based, JHH-DIPG-1, MIPE4.0, CellTiter-Glo, qHTS, dose response (AID 1347062; cut-off not given, nearly all actives have AC50 up to about 27 µM;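 as to AC50: cells exposed to compound for two days before readout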); conditions: JHH-DIPG-1 viability, CellTiter-Glo ATP luminescence
[3] = viability loss in pontine glioma line – cell-based, SU-DIPG-XXV, MIPE5.0, CellTiter-Glo, qHTS, dose response (AID 1347065; cut-off not given, nearly all actives have AC50 up to about 26 µM;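 also: cells exposed to compound for 48 hours before ATP readout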); conditions: CellTiter-Glo ATP luminescence
[4] = JHH-DIPG-1 glioma cell viability, MIPE5.0 library, CellTiter-Glo luminescence, qHTS (AID 1347067; cut-off not given, nearly all actives have AC50 up to about 26 µM;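 also: cells exposed to compound for 48 hours before readout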); conditions: JHH-DIPG-1 glioma viability, CellTiter-Glo ATP luminescence
[5] = growth inhibition of DIPG cells – cell-based, MIPE5.0 library, qHTS (AID 1347068; cut-off not given, nearly all actives have IC50 up to about 30 µM;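 as to IC50: cells exposed to compound for 48 hours before viability readout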); conditions: SU-DIPG-XXV viability
[6] = growth inhibition of DIPG cells – cell-based, MIPE4.0 library, CellTiter-Glo luminescence, qHTS (AID 1347066; cut-off not given, nearly all actives have AC50 up to about 30 µM;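 also: cells exposed to compound for 48 hours before readout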); conditions: SU-DIPG-VI viability, CellTiter-Glo ATP luminescence
[7] = compounds altering HSF1 focus formation in cells – imaging, Selleck Cancer Library (AID 1347162; in the data active = plate-normalised HSF1 focus index below about 0.46); conditions: human cells, HSF1 nuclear foci imaging, at 10 µM; SSMD: measured here: HSF1 foci SSMD mean; cell count: measured here: cell number; plate-normalised HSF1 focus index: stronger effect = lower value
[8] = viability loss with induced miR-34 in A549 – imaging, A549 dox-inducible miR-34, nuclei and caspase counts, primary screen (AID 1347080;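 active = compounds whose cell count with miR-34 switched on is under 0.7 times the count with it off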); conditions: A549 miR-34 inducible, Hoechst nuclei count, 48 h
[9] = MELAS cybrid and Rieske KO viability enhancers – cell-based, MELAS cybrids, Rieske KO mouse fibroblasts, CellTiter-Glo, primary screen (AID 1508586;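 active = mean z-score across replicates of 1.96 or higher in either the MELAS or the Rieske mutant cell line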;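 also: z relative to plate mean and SD of compound and empty wells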); conditions: low glucose
[10] = drug combination growth inhibition, ovarian cancer – cell-based, oncology-focused library, rucaparib conditional, profiling panel (AID 1508598); conditions: patient-derived ovarian cancer cells, CellTiter-Glo viability, 144 h, stronger effect = lower value
[11] = stronger effect = lower value, cell number ratio, induced over uninduced
[12] = measured here: relative caspase fold change +Dox/-Dox
[13] = measured here: total cells with miR-34 induction, stronger effect = lower value
[14] = measured here: total cells without miR-34 induction
[15] = MELAS cybrid survival, CellTiter-Glo 48 h, stronger effect = higher value
[16] = Rieske KO mouse fibroblast survival, CellTiter-Glo 72 h
[17] = at 0.000305 µM, OCI-C5x cells, with rucaparib 10 µM, 100% = cells with rucaparib alone
[18] = at 0.000305 µM, OCI-C5x cells, without rucaparib
[19] = at 0.000305 µM, OCI-P5x cells, with rucaparib 20 µM, 100% = cells with rucaparib alone
[20] = at 0.000305 µM, OCI-P5x cells, without rucaparib
[21] = at 0.00122 µM, OCI-C5x cells, with rucaparib 10 µM, 100% = cells with rucaparib alone
[22] = at 0.00122 µM, OCI-C5x cells, without rucaparib
[23] = at 0.00122 µM, OCI-P5x cells, with rucaparib 20 µM, 100% = cells with rucaparib alone
[24] = at 0.00122 µM, OCI-P5x cells, without rucaparib
[25] = at 0.00488 µM, OCI-C5x cells, with rucaparib 10 µM, 100% = cells with rucaparib alone
[26] = at 0.00488 µM, OCI-C5x cells, without rucaparib
[27] = at 0.00488 µM, OCI-P5x cells, with rucaparib 20 µM, 100% = cells with rucaparib alone
[28] = at 0.00488 µM, OCI-P5x cells, without rucaparib
[29] = at 0.0195 µM, OCI-C5x cells, with rucaparib 10 µM, 100% = cells with rucaparib alone
[30] = at 0.0195 µM, OCI-C5x cells, without rucaparib
[31] = at 0.0195 µM, OCI-P5x cells, with rucaparib 20 µM, 100% = cells with rucaparib alone
[32] = at 0.0195 µM, OCI-P5x cells, without rucaparib
[33] = at 0.0781 µM, OCI-C5x cells, with rucaparib 10 µM, 100% = cells with rucaparib alone
[34] = at 0.0781 µM, OCI-C5x cells, without rucaparib
[35] = at 0.0781 µM, OCI-P5x cells, with rucaparib 20 µM, 100% = cells with rucaparib alone
[36] = at 0.0781 µM, OCI-P5x cells, without rucaparib
[37] = at 0.313 µM, OCI-C5x cells, with rucaparib 10 µM, 100% = cells with rucaparib alone
[38] = at 0.313 µM, OCI-C5x cells, without rucaparib
[39] = at 0.313 µM, OCI-P5x cells, with rucaparib 20 µM, 100% = cells with rucaparib alone
[40] = at 0.313 µM, OCI-P5x cells, without rucaparib
[41] = at 1.25 µM, OCI-C5x cells, with rucaparib 10 µM, 100% = cells with rucaparib alone
[42] = at 1.25 µM, OCI-C5x cells, without rucaparib
[43] = at 1.25 µM, OCI-P5x cells, with rucaparib 20 µM, 100% = cells with rucaparib alone
[44] = at 1.25 µM, OCI-P5x cells, without rucaparib
[45] = at 5 µM, OCI-C5x cells, with rucaparib 10 µM, 100% = cells with rucaparib alone
[46] = at 5 µM, OCI-C5x cells, without rucaparib
[47] = at 5 µM, OCI-P5x cells, with rucaparib 20 µM, 100% = cells with rucaparib alone
[48] = at 5 µM, OCI-P5x cells, without rucaparib

CC(C)(Cc1ccc2ccccc2c1)NC[C@@H](O)COc1cccc(Cl)c1C#N
inactive: outcome [1] | outcome [2]
active: AC50 [3] 10.5 µM | AC50 [4] 10.5 µM | IC50 [5] 13.2 µM

COc1cc(Oc2ccnc3cc(OC)c(OC)cc23)ccc1NC(=O)NC(C)c1nccs1 (stereo not given)
1.89: SSMD [7]
inactive: outcome [1] | outcome [2] | outcome [6] | outcome [4] | outcome [5] | plate-normalised HSF1 focus index [7] 1.1
6450: cell count [7]

Cn1cc(-c2ccc3nnc(C(F)(F)c4ccc5ncccc5c4)n3n2)cn1
6960: cell count [8, 13]
active: viability [10, 18] 90.8% | viability [10, 20] 89.6% | viability [10, 24] 98.1% | viability [10, 32] 98.3% | viability [10, 40] 95.6% | viability [10, 47] 97%
8080: cell count [8, 14]
0.881: fold change [8, 12]
inactive: outcome [1] | outcome [2] | outcome [3] | outcome [4] | outcome [5] | fold change [8, 11] 0.861 | plate-normalised HSF1 focus index [7] 1.14 | z-score [9, 15] -0.414 | viability [10, 17] 113% | viability [10, 19] 102% | viability [10, 21] 123% | viability [10, 22] 106% | viability [10, 23] 104% | viability [10, 25] 118% | viability [10, 26] 109% | viability [10, 27] 107% | viability [10, 28] 101% | viability [10, 29] 116% | viability [10, 30] 114% | viability [10, 31] 106% | viability [10, 33] 110% | viability [10, 34] 110% | viability [10, 35] 104% | viability [10, 36] 102% | viability [10, 37] 120% | viability [10, 38] 112% | viability [10, 39] 105% | viability [10, 41] 133% | viability [10, 42] 123% | viability [10, 43] 107% | viability [10, 44] 104% | viability [10, 45] 130% | viability [10, 46] 137% | viability [10, 48] 104%
2.73: SSMD [7]
0.567: z-score [9, 16]
6920: cell count [7]

O=C(O)CC/C=C\CC[C@@H]1[C@@H](N2CCCCC2)[C@@H](O)C[C@@H]1OCc1ccc(-c2ccccc2)cc1
inactive: outcome [1] | outcome [2] | outcome [3] | outcome [6] | outcome [4] | outcome [5]

Cc1cnc(-c2cnc(NCCNc3ccc(C#N)cn3)nc2-c2ccc(Cl)cc2Cl)[nH]1
2900: cell count [8, 13]
inactive: outcome [1] | outcome [2] | outcome [3] | outcome [5] | fold change [8, 11] 0.776 | plate-normalised HSF1 focus index [7] 0.999 | z-score [9, 15] -0.0957 | viability [10, 17] 111% | viability [10, 18] 124% | viability [10, 19] 101% | viability [10, 20] 106% | viability [10, 21] 108% | viability [10, 22] 122% | viability [10, 23] 101% | viability [10, 24] 106% | viability [10, 25] 118% | viability [10, 26] 114% | viability [10, 29] 126% | viability [10, 30] 129% | viability [10, 32] 102% | viability [10, 33] 113% | viability [10, 34] 116% | viability [10, 35] 102% | viability [10, 37] 127% | viability [10, 38] 127% | viability [10, 41] 121% | viability [10, 42] 115% | viability [10, 46] 133%
-0.0886: z-score [9, 16]
0.884: fold change [8, 12]
-0.145: SSMD [7]
3740: cell count [8, 14]
7270: cell count [7]
active: viability [10, 27] 98% | viability [10, 28] 99% | viability [10, 31] 88.1% | viability [10, 36] 99.7% | viability [10, 39] 93.1% | viability [10, 40] 99.5% | viability [10, 43] 93.8% | viability [10, 44] 91.8% | viability [10, 45] 80.9% | viability [10, 47] 58.5% | viability [10, 48] 78%

COc1ccc(Cc2nccc3cc(OC)c(OC)cc23)cc1OC
inactive: outcome [1] | outcome [2] | outcome [3] | outcome [6]

COc1cc(OC2CCN(C)CC2)ccc1Nc1ncc2c(n1)n(C1CCCC1)c(=O)n2C
inactive: fold change [8, 11] 0.984 | plate-normalised HSF1 focus index [7] 1.05 | z-score [9, 15] -0.255 | viability [10, 17] 107% | viability [10, 18] 133% | viability [10, 19] 116% | viability [10, 20] 112% | viability [10, 21] 107% | viability [10, 22] 125% | viability [10, 23] 117% | viability [10, 24] 115% | viability [10, 25] 107% | viability [10, 26] 120% | viability [10, 27] 110% | viability [10, 28] 108% | viability [10, 29] 105% | viability [10, 30] 113% | viability [10, 31] 112% | viability [10, 34] 120% | viability [10, 35] 118% | viability [10, 36] 110% | viability [10, 37] 101% | viability [10, 38] 124% | viability [10, 39] 122% | viability [10, 40] 111% | viability [10, 42] 115% | viability [10, 43] 106% | viability [10, 46] 115%
0.864: fold change [8, 12]
5400: cell count [8, 13]
active: AC50 [1] 16.6 µM | AC50 [2] 18.7 µM | AC50 [3] 13.2 µM | AC50 [4] 14.8 µM | IC50 [5] 16.6 µM | viability [10, 32] 94% | viability [10, 33] 96.6% | viability [10, 41] 48.8% | viability [10, 44] 64.7% | viability [10, 45] 46.3% | viability [10, 47] 76.9% | viability [10, 48] 28.1%
0.614: z-score [9, 16]
7430: cell count [7]
5490: cell count [8, 14]
1.43: SSMD [7]
